Results on 60 compounds are retold here after PubChem BioAssay AID687014 (The Scripps Research Institute Molecular Screening Center, 2013).

About 6,800 (1.8%) of roughly 370,000 compounds were called active. Only a selection was taken, and actives are over-represented in it overall. Values without a mark were called inactive.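 The calls were made as follows: active = activation above a cutoff set at the mean of all screened compounds plus 3 SD (cut at about 10% in these data); inactive = the rest.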

The subject of the experiment is Nuclear hormone receptor DAF-12 (Heterodera glycines), GAL4 fusion. The experiment is described as follows: H. glycines DAF-12 receptor agonists, primary screen, cell-based, luminescence, HEK293, GAL4 fusion, UAS-luciferase (AID 687014).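 Also: 0% = DMSO wells and 100% = sodium butyrate wells.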 Conditions: HEK293 GAL4-hgDAF12 UAS-luciferase reporter, agonist luminescence; at 6.8 µM; hits give high values; normalized to butyrate control. In general terms: A reporter such as luciferase makes a cellular process visible.
In the case of `Cn1cc(S(=O)(=O)NC(c2ccccc2)c2ccccc2)c(=O)n(C)c1=O`, the activation is -1.46%.
The result for `CN(C)c1ccc(NC(=O)NC2CCCCN(Cc3ccc(Cl)cc3)C2=O)cc1` (stereo not given) reads -1.5%.
With `CN(C)c1ccc(-c2nnc(-c3cccnc3)o2)cc1` the figure was 10.8% (active).
The result for `O=C1CC[C@@H]2CC3(C[C@@H]4CCN1[C@H]24)Nc1cc([N+](=O)[O-])ccc1NC3=NC1CCCCC1` (stereo not given in full) reads 0.54%; that for `COc1ccc(OC)c(/C=C/C(=O)c2ccc3c(c2)OCO3)c1`, -2.94%; that for `Cc1sc2ncnc(N3CCC(C(=O)Nc4ccc(F)cc4Cl)CC3)c2c1C`, -1.36%.
Turning to `C=CCN1C(=O)[C@@H](CC(=O)N2CCN(C(=O)OCC)CC2)[C@]2(C(=O)OCC)CCCCC/C=C/12`, the activation was -0.26%.
Consider `O=C(O)c1ccccc1CSc1nc2ccccc2s1`, for which the activation is 10.6% (active).
The result for `O=C(Nc1ccccn1)C1CCN(S(=O)(=O)c2ccc3c(c2)OCCO3)CC1` reads 5.62%; that for `C=CCN1C(C(=O)OC)CN(Cc2cn(Cc3ccccc3)nn2)CCS1(=O)=O` (stereo not given), 0.93%; that for `O=C(C(=O)N1CCC(CNC(=O)c2cccnc2Cl)CC1)c1cccs1`, 1.44%.
The result for `CC(C)(C)c1nnc(NC(=O)C2c3ccccc3Oc3ccccc32)s1` reads 0.43%; that for `CCCCOCC1CN(CCCC)S(=O)(=O)c2c(Oc3ccc(F)cc3)cccc2O1` (stereo not given), 3.59%; that for `Cc1cccc(CN2CCC(n3nccc3NC(=O)c3ccccc3C)CC2)n1`, -0.95%.
The result for `COc1cc(/C=C/C(=O)n2cnc3ccccc32)cc(OC)c1OC` reads -6.48%.
Regarding `O=C(Cn1nnc(-c2ccccc2)n1)NC(=O)NC1CCCC1`, the activation was 4.87%.
The result for `Cc1ccnc(NC(=O)C2CCN(S(=O)(=O)c3c(C)c(C)cc(C)c3C)CC2)c1` reads 14.9% (active); that for `COc1ccc(-c2cc3n(n2)CCc2nc4ccccc4n2-3)cc1`, 1.57%; that for `CCOC(=O)[C@]12CCCC=C1N(CCCOC)C(=O)[C@@H]2CC(=O)N1CCOCC1`, 0.45%.
For the compound `O=C(Nc1ccccc1F)c1ccc(S(=O)(=O)N2CCCCCC2)cc1`, the activation is 4.61%.
The result for `C(=N\Nc1ccc2ccccc2n1)/c1ccc2c(c1)OCO2` reads 11.2% (active); that for `O=C(NCCc1ccco1)c1ccc(OCc2cn3ccccc3n2)cc1`, 5.95%.
With `CC(=O)OCCN1CCCC12CCC(c1ccccc1)CC2` (stereo not given), the activation was -0.9%.
In the case of `CC(=O)C1(C(=O)Nc2nccs2)CC(c2ccccc2C(F)(F)F)=NO1` (stereo not given), the activation was 0.67%.
Regarding `O=C(NC1CCC1)c1ccc(C#Cc2cccc(F)c2)c[n+]1[O-]`, the activation was 4.83%.
In the case of `CC(=O)c1ccc(N2Cc3ccccc3C2)cc1`, the activation was 12.2% (active).
With `Cc1cc2nc3c(=O)[nH]c(=O)nc-3n(C[C@H](O)[C@H](O)[C@H](O)CO)c2cc1C`, the activation was -2.63%.
With `O=C(CCl)NC1CCCCN(Cc2cccc(C(F)(F)F)c2)C1=O` (stereo not given) the figure was -7.36%; with `Cc1ccc(SCCC(=O)NCc2ccccn2)cc1`, 0.65%.
With `Cn1c(NC(=O)c2ccccc2)nc2ccccc21` the figure was 15.2% (active); with `COc1ccc(-c2ccc3c(n2)CCCN3S(=O)(=O)c2ccc(C)cc2)cc1`, 1.42%; with `Cc1nc2ccc(S(=O)(=O)N(C)CC(=O)NC(C)c3ccccc3)cc2s1` (stereo not given), -1.17%.
As to `Cc1ccc(NC(=O)c2ccc(Cl)nc2)cc1S(=O)(=O)N1CCOCC1`, the activation is 3.09%.
`O=C(NC(=S)NC1CCCCC1)c1ccc(Cl)cc1`: the activation was 14.2% (active).
The result for `CC(C)(C)NC(=O)C(c1cccnc1)N(C(=O)c1cnco1)c1ccc(C(C)(C)C)cc1` (stereo not given) reads -4.87%.
With `CC(C)c1cc(C(N)=O)c(NC(=O)c2cccc(COc3ccc(Br)cc3)c2)s1`, the activation is 16.6% (active).
Regarding `O=C(NCCc1c[nH]c2ccccc12)OCc1cn(-c2c(F)cccc2F)nn1`, the activation is -0.77%.
With `N#Cc1ccc(C2=CC(=O)C[C@H](c3ccc(Cl)cc3)C2)cc1`, the activation was -2.41%.
With `CN(C)c1ccc(NC(=O)c2ccncc2)c2ccccc12` the figure was -2.36%; with `O=C(O)c1cccc(N=NN2CCCCCC2)c1`, 12.7% (active).
In the case of `O=c1c2c(nc3n1CCCCC3)sc1c(O)cccc12`, the activation is 12.6% (active).
The result for `CN(C)Cc1cn(-c2ccc(-c3noc4c3C(=O)N(CC(=O)N3CCOCC3)CC4)cc2)nn1` reads -1.17%; that for `O=C(NCc1ccccc1)[C@@H]1CCCN1C(=O)[C@@H](NS(=O)(=O)c1ccc(F)cc1F)C1CCCCC1`, -0.9%.
The result for `COC(=O)c1ccccc1SC1CC(=O)N(c2cccc(C)c2)C1=O` (stereo not given) reads -0.2%.
As to `C/C(=N\Nc1nc2ccccc2[nH]1)c1cccs1`, the activation is 12.3% (active).
On to `Cc1cc2c(nc1C)CCCN2C`, for which the activation was 0.83%.
The result for `N#Cc1ccc(OCCCN2CCC(C(O)(c3ccccc3)c3ccccc3)CC2)c(F)c1` reads 0.54%; that for `CCCCCCCCN1C(=O)[C@@H](CC(=O)NCc2ccccc2)C[C@@]2(C(=O)OC)C1=C[C@H](C(C)(C)C)O[C@@H]2C`, -1.53%.
The result for `CC1(C)N=C(N)NC(Nc2ccc(Cl)cc2)=N1` reads -2.03%; that for `Cc1cccc(NC(=O)N(Cc2cc3cc(C)cc(C)c3[nH]c2=O)CC2COCCO2)c1` (stereo not given), 11.3% (active); that for `CCc1ccc(NC(=O)Cn2nnc(C(=O)NCc3ccc4c(c3)OCO4)c2N)cc1`, -0.22%.
For the compound `CCOC(=O)[C@]12CCCC3=C1N(CCC3)C(=O)[C@@H](CC(=O)NCc1cccs1)C2`, the activation is 1.07%.
In the case of `COc1ccc(OCc2cc(C(=O)NCC3(C)COC3)no2)c(Cl)c1`, the activation was 0.38%.
With `S=C1NC(c2ccccc2)=NCN1c1ccc(Br)cc1` the figure was 4.34%; with `COc1ccc2nc(-c3ccccn3)ccc2c1`, 14.8% (active); with `Cc1ccccc1NC(=O)C1CCN(c2ncccn2)CC1`, 2.53%.
As for `COc1cccc(CNC(=O)Cn2c(=O)oc3cc(S(=O)(=O)N4CCCCC4)ccc32)c1`, the activation is -2.85%.
With `O=C(NCc1ccccc1)[C@@H]1CCCN1C(=O)[C@H]1CCCN1C(=O)c1cccc(Cl)c1` the figure was 2.12%; with `CC1(c2ccc(Cl)cc2)NC(=O)N(CC(=O)c2ccc3c(c2)OCO3)C1=O` (stereo not given), -1.6%; with `Cc1ccc(S(=O)(=O)NCC(=O)Nc2ccc3c(c2)OCCO3)cc1`, -3.96%.
